The nature of assay [1]: qHTS assay to identify small molecule antagonists of the thyroid receptor (TR) signaling pathway - cell viability counter screen (AID 743064). Further: nearly all actives have a fitted effect of over 50% in size. Further: potency means the concentration at half of the fitted maximal effect. Summed up: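 In rat pituitary GH3.TRE-Luc reporter cells co-exposed to compound and 1 nM T3 for 23.5 h, cytotoxicity was assessed with CellTiter-Fluor in the same wells, read by fluorescence.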
(In general: qHTS replaces the single test concentration by a dilution series.)

The subject of assay [2] is thyroid hormone receptor (rat, GH3 cells). As to the kind of experiment: qHTS assay to identify small molecule agonists of the thyroid receptor (TR) signaling pathway (AID 743066; calls by dose curve).
For assay [3], the target named is Estrogen receptor (Homo sapiens) (UniProt P03372). As to the kind of experiment: qHTS assay to identify small molecule antagonists of the estrogen receptor alpha (ER-alpha) signaling pathway (AID 743069; active means well fitted curve in the direction sought with a large enough effect in the signal ratio in the repeat runs, not every such curve was filed as active; the % refers to the signal ratio). Summed up: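 In this cell-based reporter format, GripTite HEK293 cells harbouring ER-alpha-UAS-bla were grown overnight with 2% charcoal-stripped FBS, dosed with DMSO-dissolved compounds, then challenged with 17beta-estradiol. After 18 hr at 37C, beta-lactamase activity was detected by FRET fluorescence.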
Sequence of Estrogen receptor (Homo sapiens) (P03372 whole entry, looked up): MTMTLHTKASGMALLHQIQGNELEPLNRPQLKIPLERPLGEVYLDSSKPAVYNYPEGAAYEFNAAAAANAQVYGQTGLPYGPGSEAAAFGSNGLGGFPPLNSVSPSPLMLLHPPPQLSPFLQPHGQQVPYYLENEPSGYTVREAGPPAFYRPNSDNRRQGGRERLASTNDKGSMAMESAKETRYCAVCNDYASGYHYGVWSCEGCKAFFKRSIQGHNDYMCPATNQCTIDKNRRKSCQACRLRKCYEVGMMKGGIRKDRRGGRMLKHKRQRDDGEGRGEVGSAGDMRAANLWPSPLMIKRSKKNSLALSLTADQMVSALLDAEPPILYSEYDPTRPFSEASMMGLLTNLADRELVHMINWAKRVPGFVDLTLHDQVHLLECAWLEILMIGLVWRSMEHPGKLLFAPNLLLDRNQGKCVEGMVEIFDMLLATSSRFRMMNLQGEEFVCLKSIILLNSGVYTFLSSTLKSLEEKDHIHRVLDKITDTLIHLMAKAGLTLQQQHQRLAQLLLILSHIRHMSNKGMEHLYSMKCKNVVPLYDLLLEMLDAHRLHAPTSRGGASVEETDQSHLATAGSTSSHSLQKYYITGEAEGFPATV

Assay [4] can be described thus: qHTS assay to identify small molecule antagonists of the estrogen receptor alpha (ER-alpha) signaling pathway - cell viability counter screen (AID 743074; calls by dose curve; further: nearly all actives have a fitted effect of over 45% in size).
The target in assay [5] is Estrogen receptor (Homo sapiens) (UniProt P03372). As to the kind of experiment: qHTS assay to identify small molecule agonists of the estrogen receptor alpha (ER-alpha) signaling pathway (AID 743075; calls by dose curve).
Assay [6] has the same target. Kind of assay: qHTS assay to identify small molecule agonists of the estrogen receptor alpha (ER-alpha) signaling pathway using the BG1 cell line (AID 743079). Further: nearly all actives have a fitted effect of over 20% in size.
A short description of assay [7]: qHTS assay to identify small molecule antagonists of the estrogen receptor alpha (ER-alpha) signaling pathway using the BG1 cell line (AID 743080; calls by dose curve;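 further: BG1 cells stimulated with 17beta-estradiol alongside compound; series mostly up to about 70 µM; nearly all actives have a fitted effect of over 25% in size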). Summed up: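 Readout is ONE-Glo luminescence, taken 30 min at room temperature after reagent addition, preceded by a CellTiter-Fluor viability read; BG1-Luc-4E2 cells had received compound and 17beta-estradiol for 21.5 h at 37 C.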

Assay [8] in a line: qHTS assay to identify small molecule antagonists of the estrogen receptor alpha (ER-alpha) signaling pathway using the BG1 cell line - cell viability counter screen (AID 743081).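 Further: compound given together with 17beta-estradiol as the ER stimulus; series mostly up to about 70 µM; nearly all actives have a fitted effect of over 45% in size.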
A further assay concerns the target Aromatase (Homo sapiens) (UniProt P11511). As to the kind of experiment: qHTS assay to identify aromatase inhibitors (AID 743083). Further: series mostly up to about 70 µM; nearly all actives have a fitted effect of over 55% in size.
Assay [9] is described as follows: qHTS assay to identify small molecule antagonists of the thyroid receptor (TR) signaling pathway (AID 743065). Further: series mostly up to about 70 µM; nearly all actives have a fitted effect of over 55% in size. Summed up:
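GH3.TRE-Luc rat pituitary cells (two TREs driving luciferase) were dosed with compound, then stimulated with 1 nM T3 (final) for 23.5 h at 37 C. ONE-Glo luminescence was the read-out, with CellTiter-Fluor fluorescence as the cytotoxicity counter-screen.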

Inconclusive results are not listed. Active and inactive are the calls of the source. Unless noted, the call rests on the fitted dose curve; in most records, active means well fitted curve in the direction sought with a large enough effect in the repeat runs; inconclusive means weak or mixed curves; inactive means no such curve, though single readings can be large; an effect the other way counts as inactive or inconclusive.

Sequence of Aromatase (Homo sapiens) (P11511 whole entry, looked up): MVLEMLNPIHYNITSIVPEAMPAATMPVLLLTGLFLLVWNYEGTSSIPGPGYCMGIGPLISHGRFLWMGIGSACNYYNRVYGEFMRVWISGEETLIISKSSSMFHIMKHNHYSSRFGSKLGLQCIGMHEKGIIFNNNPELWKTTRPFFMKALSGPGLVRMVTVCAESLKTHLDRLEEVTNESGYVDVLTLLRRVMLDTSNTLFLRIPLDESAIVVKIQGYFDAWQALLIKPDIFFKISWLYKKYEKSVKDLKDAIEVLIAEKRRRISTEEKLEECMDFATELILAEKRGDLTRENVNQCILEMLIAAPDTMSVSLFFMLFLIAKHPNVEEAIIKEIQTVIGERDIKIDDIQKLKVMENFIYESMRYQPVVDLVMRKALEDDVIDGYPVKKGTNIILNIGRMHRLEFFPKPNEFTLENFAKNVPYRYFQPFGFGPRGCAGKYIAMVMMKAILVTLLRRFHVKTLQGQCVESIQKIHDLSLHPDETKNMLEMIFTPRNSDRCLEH

On to `c1cnc(N2CCN(Cc3ccc4c(c3)OCO4)CC2)nc1`, for which the Potency entry (in assay [1]; in assay [5]; in [6]; in assay [8]; in the assay with Aromatase (Homo sapiens)) was “inactive” each time. Further, the result in assay [2], in [3], in [4] and in assay [7] was inactive.

As for `CCN1CCC[C@H]1CNC(=O)c1cc(S(N)(=O)=O)ccc1OC`, the Potency result (in assay [1]; in [8]; in the assay with Aromatase (Homo sapiens)) was “inactive” throughout. For the same compound, the compound was classed as inactive in assay [2] and in assay [4].

On to `CCn1ccnc1CC1COc2ccccc2O1` (stereo not given), for which the Potency result (in assay [1]; in assay [5]; in [6]; in assay [8]; in the assay with Aromatase (Homo sapiens)) was “inactive” each time. Besides, the call in assay [2], in assay [3], in assay [4] and in assay [7] was inactive.

On to `COc1ccc2c(c1)c(CC(=O)OCC(=O)O)c(C)n2C(=O)c1ccc(Cl)cc1`, for which the Potency result (in assay [1]; with Aromatase (Homo sapiens)) was “inactive” throughout. Further, the call in assay [2] and in assay [4] was inactive.

Turning to `COc1c(N2C[C@@H]3CCCN[C@@H]3C2)c(F)cc2c(=O)c(C(=O)O)cn(C3CC3)c12`, the compound was classed as inactive in [3], in assay [4] and in assay [7]. The Potency result (in assay [5]; in assay [6]; in assay [8]; with Aromatase (Homo sapiens)) was “inactive” in each case.

Turning to `CC/C=C\CC/C=C/CO`, the call in [2] and in assay [4] was inactive. Also, the Potency result (in [8]; with Aromatase (Homo sapiens)) was “inactive” each time.

With `CO/N=C(/C(=O)N[C@@H]1C(=O)N2C(C(=O)OCOC(=O)C(C)(C)C)=C(C)CS[C@H]12)c1csc(N)n1`, the Potency result (in [1]; in [8]; in the assay with Aromatase (Homo sapiens)) was “inactive” throughout. The result in assay [2] was inactive.

On to `Cc1cccc(C)c1NC(=O)C(C)N` (stereo not given), for which the outcome in assay [3], in [4] and in [7] was inactive. Moreover, the Potency result (in assay [5]; in assay [6]; in assay [8]; with Aromatase (Homo sapiens)) was “inactive” throughout.

Take `C=COCC1CCC(CO)CC1` (stereo not given): the Potency result (in assay [9]; in assay [5]; in assay [6]; in assay [8]; with Aromatase (Homo sapiens)) was “inactive” each time. Further, the result in assay [2] and in assay [7] was inactive.

Turning to `O=C(CCCN1CCC(O)(c2cccc(C(F)(F)F)c2)CC1)c1ccc(F)cc1`, the call in assay [4] was inactive. The Potency entry with Aromatase (Homo sapiens) is “inactive”.

For `C[C@H](NC(CCc1ccccc1)C(=O)O)C(=O)N1CCC[C@H]1C(=O)O` (stereo not given in full), the Potency entry (in [9]; in assay [5]; in [6]; in assay [8]; with Aromatase (Homo sapiens)) was “inactive” in each case. Also, the call in assay [2], in assay [3] and in assay [7] was inactive.

`CCn1nc(C(=O)O)c(=O)c2cc3c(cc21)OCO3`: the compound was called inactive in assay [3], in assay [4] and in [7]. Also, the Potency result (in [5]; in [6]; in assay [8]; in the assay with Aromatase (Homo sapiens)) was “inactive” in each case.

For the compound `CC(=O)OCC(=O)[C@@]1(O)CC[C@H]2[C@@H]3CCC4=CC(=O)CC[C@]4(C)[C@H]3C(=O)C[C@@]21C`, in assay [3], the compound was called inactive. The Potency entry (in assay [5]; in [6]; in assay [8]; with Aromatase (Homo sapiens)) was “inactive” in each case.

On to `CCN(CC)CCOCCOC(=O)C1(c2ccccc2)CCCC1`, for which the Potency result (in assay [5]; in assay [6]; in assay [8]; in the assay with Aromatase (Homo sapiens)) was “inactive” throughout.

With `NC(=O)COCCN1CCN(C(c2ccccc2)c2ccc(Cl)cc2)CC1` (stereo not given), the Potency in assay [1] was 23.7 µM (active). The call in [3], in assay [4] and in assay [7] was inactive. In addition, the Potency result (in assay [5]; in [6]; in assay [8]; with Aromatase (Homo sapiens)) was “inactive” throughout.

Take `CC(C)(c1ccc(O)cc1)c1ccc(O)cc1`: the compound was classed as inactive in assay [2], in assay [4] and in assay [7]. The Potency entry (in assay [8]; with Aromatase (Homo sapiens)) was “inactive” in each case.

For `Cc1cccn2c(=O)c(-c3nnn[nH]3)cnc12`, the compound was called inactive in [3], in [4] and in assay [7]. The Potency result (in [5]; in [6]; in assay [8]; with Aromatase (Homo sapiens)) was “inactive” in each case.

Consider `C/C=C(\C)C#N`, for which the Potency result (in assay [9]; in assay [5]; in assay [6]; in assay [8]; with Aromatase (Homo sapiens)) was “inactive” in each case. Besides, the result in [2], in assay [3], in assay [4] and in [7] was inactive.

Turning to `Nc1c2c(nc3ccccc13)CCCC2O` (stereo not given), the call in assay [3], in assay [4] and in assay [7] was inactive. The Potency result in assay [5], in assay [6] and in assay [8] was “inactive” each time.

In the case of `O=C1CC2CC1C1CCCC21` (stereo not given), the Potency entry (in [9]; in [5]; in assay [8]; with Aromatase (Homo sapiens)) was “inactive” each time. Also, the result in assay [2], in assay [4] and in [7] was inactive.

`COCCc1ccc(OCC(O)CNC(C)C)cc1` (stereo not given): in [4], the compound was called inactive. Besides, the Potency result (in assay [8]; in the assay with Aromatase (Homo sapiens)) was “inactive” each time.

Turning to `Oc1ccc(C2CNCCc3c2cc(O)c(O)c3Cl)cc1` (stereo not given), the compound was classed as inactive in assay [4]. Moreover, the Potency result (in assay [8]; with Aromatase (Homo sapiens)) was “inactive” throughout.

The values are drawn from PubChem BioAssay (Tox21).
